In the library only some 3.7% were active in any assay of this set; here they are far more common.
TIM10 inh – growth inhibitors of TIM10 yeast strain; S. cerevisiae TIM10 strain growth, BacTiter-Glo luminescence, 24 h; inhibition, % at 10 µM; 1.4% of 330,000 active;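 active = inhibition of 40% or more at the single tested concentration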;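 note: wild-type TIM10 isogenic control strain grown at permissive 25 °C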
tim23-1 inh – inhibits growth of tim23-1 mutant yeast; S. cerevisiae tim23-1 growth, BacTiter-Glo luminescence, 24 h; 1.3% of 330,000 active; inhibition, % at 20 µM;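 active = growth inhibition of the mutant yeast at or above 50%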;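 note: temperature-sensitive mutant grown at 25 °C; plate controls were DMSO-treated mutant yeast for no effect and medium wells lacking yeast for full effect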
tim10-1 inh – inhibits growth of tim10-1 mutant yeast | AID 463190 | inhibition, % at 20 µM | S. cerevisiae tim10-1 ts strain growth, BacTiter-Glo, 24 h | 2.2% of 330,000 active;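 active = inhibition of at least 40%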;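 note: mutant grown at 25 °C; 0% = DMSO wells with yeast and 100% = wells holding no yeast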
PfHsp90 set2 – growth inhibition of yeast expressing Plasmodium Hsp90. S. cerevisiae expressing PfHsp90, BacTiter-Glo ATP, 48 h; yeast lacking PDR1 and PDR3 efflux regulators. inhibition, % at 9.4 µM. AID 504621. 0.32% of 310,000 active;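 active = every replicate shows inhibition above about 80%, whatever the replicate mean, limit read from the data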;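 note: 0% = DMSO neutral controls and 100% = 20 µM radicicol positive controls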
NALP3 yeast inh – blocks the NALP3 inflammasome reconstituted in yeast. Yeast reconstituted NLRP3/ASC/caspase-1, beta-gal luminescence, 24 h. inhibition, % at 10 µM. 0.39% of 330,000 active. AID 2825;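 active = inhibition of 50% or more; inactive = inhibition below 50%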;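 note: plate controls were induced DMSO wells for no effect and uninduced yeast grown without galactose for full effect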
TIM10 conf – confirmation of TIM10 yeast growth inhibitors; shares compounds with TIM10 inh; S. cerevisiae tim10 strain growth, BacTiter-Glo luminescence, 24 h; inhibition, % at 10 µM; 63% of 4,600 active; AID 463215;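 active = inhibition of yeast growth at or above a set limit in either of two replicates at 10 µM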;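 note: this counterscreen used the strain with wild-type TIM10; 0% = yeast with DMSO and 100% = medium wells lacking yeast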
* hit, by the source's call; . = not tested or not shown.

SMILES | TIM10 inh | tim23-1 inh | tim10-1 inh | PfHsp90 set2 | NALP3 yeast inh | TIM10 conf
COc1ccc(-c2[nH]ncc2Oc2ccccc2OC)c(O)c1 | 52* | 46 | 31 | . | 14 | 29
CCCCCCNC(=O)c1c(O)c2cccc3c2n(c1=O)CCC3 | -3 | -28 | -18 | 16 | 17 | .
CN1CCN(S(=O)(=O)c2ccc(Sc3nnnn3-c3ccccc3)c([N+](=O)[O-])c2)CC1 | 10 | 28 | 23 | -17 | 2 | .
CC(C)(C)c1ccc(-n2nc(C#N)c(Cl)cc2=O)cc1 | 48* | -36 | 21 | 100* | 30 | 47*
Cc1ccc(C(=O)NC(=C(Cl)Cl)S(=O)(=O)c2ccc(C)cc2)cc1 | 17 | 36 | 19 | -58 | 31 | .
O=C1COc2ccc(-c3csc(=Nc4ccc(OC(F)F)cc4)n3CC3CCCO3)cc2N1 (stereo not drawn) | 40* | 5 | 29 | . | 14 | 38*
CC(C)(C)NC(=O)C(c1cccs1)N(CC1CCCO1)C(=O)c1ccc(-c2ccccc2)[nH]1 (stereo not drawn) | 42* | 33 | 25 | 1 | -2 | -11
Cc1cc2ncn(/N=C/c3ccc([N+](=O)[O-])o3)c2cc1C | 57* | 0 | 40 | -130 | -1 | 56*
O=C(Nc1ccc2oc(-c3ccccc3)nc2c1)c1ccc2c(c1)OCCO2 | 46* | 50 | 32 | 24 | 23 | 52*
O=C(NC1CCCCC1)C(c1ccncc1)N(Cc1ccccc1)C(=O)c1ccc(-c2ccccc2)[nH]1 (stereo not drawn) | -5 | 3 | 2 | -44 | -1 | .
CCNc1ccc(Br)cc(C(=O)/C=C/c2ccccc2Cl)c1=O | 45* | 27 | 39 | . | 5 | 17
C=CCNC(=O)/C(C#N)=C/c1ccc(C(=O)O)cc1 | -2 | 12 | 5 | 1 | 2 | .
COc1ccc(/C=C(\C#N)C(=O)c2cccn2C)cc1 | 11 | 14 | 20 | -11 | 17 | .
CC(C)c1ccc(C(O)Cc2nc3ccccc3n2C)cc1 (stereo not drawn) | 43* | 17 | 17 | 11 | 24 | -4
COc1ccccc1C/C(N)=N/O | 13 | -1 | 10 | 2 | 1 | .
O=[N+]([O-])c1ccc(/C=N/N=C/c2ccc([N+](=O)[O-])o2)o1 | . | . | . | 16 | . | .
Cc1nc(-c2ccccn2)nc(SCC(=O)c2ccc(F)cc2)c1Cl | 41* | 41 | 29 | 14 | 39 | 42*
COc1ccc(C(=O)/C=C/c2ccccc2F)c(OC(=O)c2ccc([N+](=O)[O-])cc2)c1 | 44* | -1 | 38 | -4 | 11 | 41*
O=S(=O)(/N=C(/Nc1ccccc1)c1ccccc1O)c1ccccc1 | -8 | 4 | 3 | 5 | 19 | .
N=c1oc2ccc3ccccc3c2cc1C(N)=S | 42* | 42 | 20 | 14 | 17 | 39*
CC(C)(O)c1[nH]c2cc(C(F)(F)F)ccc2c1C(C)(C)O | 67* | 8 | -6 | -4 | 20 | 4
C=CCn1c(-c2csc3c2CCC(C)C3)n[nH]c1=S (stereo not drawn) | 43* | 27 | 30 | -10 | 30 | -3
Cc1ccc(S(=O)(=O)Nc2cccnc2)c(C)c1C | -10 | 12 | 9 | -21 | 16 | .
Cc1ccc(S(=O)(=O)N(Cc2cccnc2)Cc2cc3ccccc3[nH]c2=O)cc1 | 3 | 21 | 28 | -10 | 5 | .
COc1ccc(NC(=S)NNC(=O)COc2ccc(Cl)cc2Cl)cc1 | 47* | 41 | 30 | -22 | 25 | -13
SMILES | TIM10 inh | tim23-1 inh | tim10-1 inh | PfHsp90 set2 | NALP3 yeast inh | TIM10 conf
Cn1c(=O)c(=O)n(C)c2cc(S(=O)(=O)N3CCOc4ccccc43)ccc21 | 7 | 1 | -9 | 11 | 4 | .
O=C(N/C(=C/c1cccs1)C(=O)N1CCOCC1)c1ccco1 | -4 | -2 | 7 | 13 | 7 | .
NC1(C(=O)O)CSSC1 | . | . | . | -10 | . | .
CC(C)c1nnc(NC(=O)CCS(=O)(=O)Cc2ccccc2)s1 | 10 | -6 | -26 | -11 | -1 | .
COC(=O)c1ccc(OC(=O)CCN2C(=O)C3C4c5ccccc5C(c5ccccc54)C3C2=O)cc1 (stereo not drawn) | 29 | 22 | 19 | -21 | -6 | .
O=C1C=C(Nc2ccc(Cl)cc2)CC(c2ccc(Cl)cc2)C1 (stereo not drawn) | 42* | 28 | 26 | . | 9 | 22
CCOC(=O)C1=CN(Cc2cccc(F)c2)S(=O)(=O)N(CC)C1c1ccc(F)c(Cl)c1 (stereo not drawn) | -1 | 41 | 19 | 0 | . | .
CNc1nc2ccccc2n1/N=C/c1cccc(OC)c1OC | 48* | 50 | 30 | . | 1 | 29
CCn1c(C)nc2cc(NC(=O)Nc3cccc(C(C)=O)c3)ccc21 | 7 | 4 | 16 | -15 | 3 | .
O=C(CSc1nncn1-c1ccccc1)N1CCCC1 | -5 | -9 | -2 | 7 | 7 | .
O=C(NCC1CCCO1)C(c1cccs1)N(Cc1ccccc1)C(=O)c1ccc(-c2ccccc2)[nH]1 (stereo not drawn) | 33 | 27 | 26 | -9 | 12 | .
O=C(COC(=O)c1ccccc1Nc1ccc(SC(F)F)cc1)NC1CC1 | 51* | 27 | 31 | 5 | 38 | 37*
Cc1ccc(C(=O)N2CC3(C(C)C)CN(C(=O)c4ccc(C)cc4)CC(C(C)C)(C2)C3=O)cc1 | 44* | 20 | 38 | -9 | 8 | 5
O=C(CSCc1ccc(Cl)cc1)Nc1ccc(S(=O)(=O)N2CCOCC2)cc1 | 43* | 24 | 13 | 12 | 2 | -7
CC1CCN(C(=O)c2ccc(NC3=C(Cl)C(=O)N(Cc4ccccc4)C3=O)cc2)CC1 | 41* | 40 | 22 | . | 30 | 42*
COc1ccccc1NC(=O)Cc1nnc(SCC(=O)Nc2nccs2)n1C | -6 | 4 | -14 | -7 | 7 | .
CCOC(=O)/C=C/C(=O)OCC(=O)NCc1ccccc1 | 42* | 34 | 36 | 9 | 14 | 21
N=C1N(/N=C/c2ccccc2)C(=Nc2ccccc2)C(=S)N1c1ccccc1 | 57* | 47 | 36 | 17 | 15 | 35*
O=C(Nc1cccnc1)c1ccc([N+](=O)[O-])s1 | 56* | 44 | 14 | -1 | 10 | 53*
CC(=O)OCCCN1C(=O)c2cccc3cc(Br)cc(c23)C1=O | 61* | 22 | -9 | . | 49 | 1
CCOc1ccc(C(=O)O/N=C(\N)c2ccccn2)cc1 | 42* | 38 | 38 | 43 | 34 | 36*
CN(C)CCCNc1cc(O)c2ncccc2c1 | -3 | 9 | 10 | -3 | 23 | .
C[C@@H]1CN(S(=O)C(C)(C)C)[C@@H](CCO)/C1=C\CCO (stereo partly drawn) | . | . | . | -8 | . | .

Source: PubChem (several laboratories)
